USP8 block = inhibitors of human USP8 deubiquitinase | P40818 | purified USP8, Ub-rhodamine cleavage fluorescence, 30 min | inhibition, % at 20 µM | 4.2% of 47,000 active | AID 1645853
USP30 block = blocks human USP30 ubiquitin-rhodamine cleavage; Q70CQ3; purified USP30, Ub-rhodamine cleavage fluorescence; inhibition, % at 25 µM; 5.3% of 47,000 active
USP7 inh = human USP7 deubiquitinase inhibition. purified USP7, Ub-rhodamine cleavage fluorescence. inhibition, % at 20 µM. 0.3% of 47,000 active. AID 1645854. Q93009
USP17 inh = blocks human USP17 ubiquitin-rhodamine cleavage; purified USP17, Ub-rhodamine cleavage fluorescence, 3 h; inhibition, % at 50 µM; 6.5% of 47,000 active; AID 1645855
Target sequence (A8MUK1 whole entry, looked up): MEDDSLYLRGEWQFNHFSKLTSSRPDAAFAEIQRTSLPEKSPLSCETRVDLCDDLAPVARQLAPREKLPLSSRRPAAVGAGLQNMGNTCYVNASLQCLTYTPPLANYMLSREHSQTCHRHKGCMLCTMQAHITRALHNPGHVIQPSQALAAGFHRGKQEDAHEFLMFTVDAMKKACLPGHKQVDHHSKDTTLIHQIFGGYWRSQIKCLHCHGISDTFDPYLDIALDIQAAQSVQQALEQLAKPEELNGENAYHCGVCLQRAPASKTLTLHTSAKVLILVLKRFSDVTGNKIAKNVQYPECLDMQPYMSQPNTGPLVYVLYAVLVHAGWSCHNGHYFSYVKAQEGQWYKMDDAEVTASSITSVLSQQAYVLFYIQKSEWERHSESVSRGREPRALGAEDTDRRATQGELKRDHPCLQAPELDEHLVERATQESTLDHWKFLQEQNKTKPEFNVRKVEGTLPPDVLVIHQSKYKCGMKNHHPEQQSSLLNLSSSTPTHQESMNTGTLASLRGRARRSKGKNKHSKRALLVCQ
UCHL1 block = human UCHL1 deubiquitinase inhibition; P09936; inhibition, % at 20 µM; AID 1645859; purified UCHL1, Ub-rhodamine cleavage fluorescence; 0.2% of 47,000 active
USP10 block = inhibitors of human USP10 deubiquitinase; purified USP10, Ub-rhodamine fluorescence, 60 min; Q14694; inhibition, % at 20 µM; AID 1645856; 1.1% of 47,000 active
Numbers without * were called inactive; · = not tested or not shown. The list is not random: actives were taken first. Their share in the collection is about 13%. No stated cut-off is given here; in the data, active means inhibition above about 30%; inactive means the rest.

SMILES	USP8 block	USP30 block	USP7 inh	USP17 inh	UCHL1 block	USP10 block
COc1cccc(CNC(=O)c2ccc3nc(N4CCOCC4)sc3c2)c1OC	-49.3	-7.1	2.5	-2.7	1.0	-0.6
O=C(NC1CCCCC1)C(c1ccc(F)cc1)N(Cc1ccccc1)C(=O)CN1C(=O)c2ccccc2S1(=O)=O (configuration not stated)	17.0	44.6*	9.6	7.2	1.8	28.5
COc1ccc(S(=O)(=O)c2cnc3cc(OC)c(OC)cc3c2NCc2ccccc2)cc1	-13.6	-0.8	6.4	-0.2	2.7	-8.7
Cc1ccccc1C(=O)N1CCN(CCNC(=O)C(=O)Nc2ccc(Cl)cc2)CC1	13.0	42.4*	3.1	15.4	1.7	-3.1
CCOC(=O)c1ccc(NC(=O)Cn2c(=O)n(CC(=O)NCCc3ccc(OC)c(OC)c3)c(=O)c3sccc32)cc1	13.0	66.2*	5.7	24.8	8.2	3.0
Cn1c2ccccc2c2ncn(Cc3ccc(F)cc3)c(=O)c21	-1.5	33.9*	8.0	71.2*	5.2	7.4
Cc1ccc(-n2c(-c3ccccc3)cn3c4c(=O)[nH]c(=O)n(C)c4nc23)cc1Cl	-6.8	34.1*	4.1	52.2*	1.0	8.0
Nc1nc(N2CCCC2)ncc1C(=O)NCc1ccccc1	4.2	22.6	0.3	-9.1	-0.2	3.9
COc1ccc(S(=O)(=O)N2CCCCCC2)cc1NC(=O)c1cc(F)cc(F)c1	7.4	7.5	10.8	-1.1	-2.8	4.2
Cc1cnnn1-c1ccc(C(=O)Nc2cccc(Cl)c2)cc1	-0.3	54.2*	-8.4	80.4*	1.8	-0.2
O=C(Cc1ccccc1Cl)NC1(c2nc(-c3cnccn3)no2)CCCCC1	18.1	21.0	-12.7	15.7	5.1	0.6
CCOc1ccccc1N(C)C(=O)c1cccc2c1SCCC2=O	9.3	7.9	-7.4	5.3	-0.3	2.5
COc1ccc(-n2nnc(-c3nc(-c4ccccc4F)no3)c2N)cc1	1.2	·	5.5	51.8*	0.0	4.9
O=C(NCc1cccnc1)c1cn(-c2cccc(Cl)c2)nn1	-3.3	28.9	-6.3	23.7	1.0	-1.9
Cc1ccc(C(=O)c2cn(CC(=O)Nc3ccccc3)c3ccccc3c2=O)cc1	97.3*	34.8*	16.5	36.6*	8.6	46.1*
Cc1noc(-c2cccc(=O)n2CC(=O)Nc2ccc(C)c(F)c2)n1	14.0	30.9*	3.2	8.5	1.2	1.9
CCN(CC)CCn1c(NC(=O)c2ccc(S(=O)(=O)N3CCOCC3)cc2)nc2ccccc21	69.9*	3.0	-0.5	7.7	2.1	-3.2
CCc1ccc(NS(=O)(=O)c2ccc(-c3cnc(C)o3)cc2)cc1	6.5	6.3	8.0	4.9	7.2	1.8
Cc1cccc(NC(=O)CC2C(=O)N(C3CCCC3)c3nc4ccccc4n32)c1 (configuration not stated)	17.1	13.3	-7.6	-5.0	2.1	4.0
CCOC(=O)C1CCN(C(=O)c2[nH]nc3c2CCc2ccccc2-3)CC1	0.6	1.4	-2.2	-11.5	-0.3	-1.1
CC(Sc1ncnc2nc[nH]c12)C(=O)Nc1ccc(Br)cc1F (configuration not stated)	73.6*	27.2	10.9	16.1	1.3	22.0
O=C(Nc1ccc(S(=O)(=O)N2CCOCC2)cc1)c1oc(=O)c2ccccc2c1-c1ccccc1	12.8	33.9*	1.5	37.2*	-3.3	4.7
COc1ccc2c(Cl)c(C(=O)N3CCCCC3)sc2c1	-23.7	9.7	-53.0	-4.1	-1.5	1.0
CC1(C)C[C@@H](O)[C@]2(C)CC[C@]3(C)C(=CCC4[C@@]5(C)CC[C@H](O)[C@](C)(CO)[C@@H]5CC[C@]43C)[C@@H]2C1 (some centres not stated)	2.6	42.8*	1.3	52.6*	2.5	4.7
CCc1ccc(S(=O)(=O)Nc2ccc(-c3nnc(-c4ccccc4)o3)cc2)cc1	32.2*	32.3*	17.9	26.5	9.0	47.0*
SMILES	USP8 block	USP30 block	USP7 inh	USP17 inh	UCHL1 block	USP10 block
CC1CCN(S(=O)(=O)c2cn(CC(=O)Nc3ccc4c(c3)OCO4)cn2)CC1	9.9	22.1	1.4	2.9	0.6	2.3
COc1cc(OC)cc(C(=O)Nc2cccc(N3CCCC3=O)c2)c1	-11.7	-0.6	-3.7	4.5	-2.5	-0.4
Cc1nn(-c2nc3ccccc3[nH]2)c2c1C(c1cccs1)CC(=O)N2 (configuration not stated)	38.4*	-18.5	7.3	52.3*	4.6	19.1
CSc1ccc(C(=O)Nc2nc(-c3ccncc3)cs2)cc1	43.8*	5.2	14.3	23.8	2.8	1.2
O=C(NCc1ccc(-c2nc3cnccc3o2)cc1)c1ccccc1Cl	15.7	-26.2	1.5	37.7*	-2.2	-1.0
Cc1ccc(Nc2c(C(=O)N3CCOCC3)cnc3ccccc23)c(Cl)c1	-12.6	-123.3	-13.9	19.5	-10.3	-5.5
CN(C)S(=O)(=O)c1ccc(C(=O)Nc2sccc2C#N)cc1	-12.3	-90.1	-18.6	-6.7	-19.4	-8.2
COc1ccccc1CNc1ncc(-c2cc(C)no2)c([C@H]2CCCO2)n1	0.1	-2.0	-1.6	-1.6	-1.4	0.2
FC(F)(F)c1ccc(-c2cnc([C@@H]3COCCN3C3CCNCC3)[nH]2)cc1	2.1	-29.5	0.4	16.9	4.1	-1.7
CCCc1cc(=O)oc2cc(OCC(=O)NCc3ccccn3)ccc12	28.7	60.0*	2.8	61.2*	1.6	5.0
O=S(=O)(Nc1ccc2c(c1)nc1n2CCCCC1)c1cccs1	5.4	-17.6	-5.1	3.5	-12.0	-10.3
Cc1ccc(-c2nnc(-c3cccc(S(=O)(=O)N4CCCC4)c3)o2)cc1	2.8	17.3	3.5	26.9	0.9	5.9
O=[N+]([O-])c1ccc(N2CCN(c3ncnc4c3[nH]c3ccc(F)cc34)CC2)cc1	-15.3	8.0	-1.9	64.9*	-8.0	-3.7
O=C(Nc1cccc(F)c1)N1CCN(c2cc(-c3ccncc3)[nH]n2)CC1	-24.0	2.2	2.0	-11.1	0.6	0.5
CCCc1cc(C(=O)NCCc2ccc(F)cc2)cs1	-19.1	0.4	-37.7	-7.0	0.2	1.4
COc1ccc(C)cc1NC(=O)COc1ccc2c(c1)OCO2	36.6*	-1.5	2.8	52.2*	-0.6	4.2
Cc1cc(C(=O)CSc2nc3ccccc3[nH]2)c(C)n1C1CC1	-24.6	·	-1.9	-9.9	-5.7	-2.7
COc1c(O)c2c(c3cc(C(=O)O)[nH]c13)CCN2C(N)=O	6.8	14.6	2.2	36.5*	5.0	1.1
O=C(Nc1ccccc1)c1ccc(-c2ccc(N3CCCC3)nn2)cc1	15.1	38.7*	7.1	22.1	0.0	0.9
